Measurements from PubChem BioAssay (NCI).
This is part of a sample that, as a whole, favours compounds with a hit. Of some 83,000 tested, about 20% had one in any assay.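 Interpretation: 100, growth as untreated; towards 0, rising growth inhibition; 0, no net growth; 0 to -100, cell death. Compounds scoring below 10 were considered active.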 The source made the active and inactive calls.

Assays:
Assay in all cases: NCI-60 one-dose screen, 48 h (100 = growth as untreated, 0 = no growth, -100 = all killed)
Settings in all cases: 10 µM unless noted
MOLT-4 leukemia = test system: MOLT-4 leukemia
SR leukemia = test system: SR leukemia
RPMI-8226 leukemia = test system: RPMI-8226 leukemia
OVCAR-8 ovarian = test system: OVCAR-8 ovarian
OVCAR-5 ovarian = test system: OVCAR-5 ovarian
OVCAR-4 ovarian = test system: OVCAR-4 ovarian
SK-OV-3 ovarian = test system: SK-OV-3 ovarian
IGROV1 ovarian = test system: IGROV1 ovarian
HS 578T breast = test system: HS 578T breast
NCI/ADR-RES ovarian = test system: NCI/ADR-RES ovarian
T-47D breast = test system: T-47D breast
BT-549 breast = test system: BT-549 breast
MDA-MB-435 melanoma = test system: MDA-MB-435 melanoma
SW-620 colon = test system: SW-620 colon
MCF7 breast = test system: MCF7 breast
HCT-116 colon = test system: HCT-116 colon
HCC-2998 colon = test system: HCC-2998 colon
KM12 colon = test system: KM12 colon
OVCAR-3 ovarian = test system: OVCAR-3 ovarian

Measured: growth

C#Cc1cccc(Nc2nc(Cl)nc3cc(NC(=O)CF)ccc23)c1
active: MDA-MB-435 melanoma -19.1%
inactive: MOLT-4 leukemia 80% | SR leukemia 22.1% | RPMI-8226 leukemia 103% | OVCAR-8 ovarian 88.2% | OVCAR-5 ovarian 78.7% | OVCAR-4 ovarian 108% | SK-OV-3 ovarian 81.5% | IGROV1 ovarian 75.4% | HS 578T breast 84.3% | NCI/ADR-RES ovarian 53.9% | T-47D breast 79.5% | BT-549 breast 72.2% | SW-620 colon 35.4% | MCF7 breast 48.2% | HCT-116 colon 42.4% | HCC-2998 colon 78.2% | KM12 colon 40.1%

ClCc1ccc(Cl)c(Cl)c1
inactive: MOLT-4 leukemia 105% | SR leukemia 101% | RPMI-8226 leukemia 109% | OVCAR-8 ovarian 104% | OVCAR-5 ovarian 98.7% | OVCAR-4 ovarian 106% | SK-OV-3 ovarian 106% | IGROV1 ovarian 94.7% | HS 578T breast 103% | NCI/ADR-RES ovarian 106% | T-47D breast 106% | BT-549 breast 104% | MDA-MB-435 melanoma 106% | MCF7 breast 97.2% | HCT-116 colon 96.1% | HCC-2998 colon 103% | KM12 colon 104%

C=CC1CN2CCC1CC2C(O)c1ccnc2ccccc12 (centres undefined)
inactive: MOLT-4 leukemia 258% | SR leukemia 344% | RPMI-8226 leukemia 213% | OVCAR-8 ovarian 127% | OVCAR-5 ovarian 116% | OVCAR-4 ovarian 129% | SK-OV-3 ovarian 133% | HS 578T breast 117% | T-47D breast 135% | BT-549 breast 181% | MDA-MB-435 melanoma 128% | SW-620 colon 112% | MCF7 breast 116% | KM12 colon 115%
active: NCI/ADR-RES ovarian -15.5%

CCCCS(=O)(=O)Cl
inactive: MOLT-4 leukemia 116% | SR leukemia 104% | RPMI-8226 leukemia 109% | OVCAR-8 ovarian 105% | OVCAR-5 ovarian 104% | OVCAR-4 ovarian 97.8% | SK-OV-3 ovarian 110% | IGROV1 ovarian 116% | HS 578T breast 102% | NCI/ADR-RES ovarian 107% | T-47D breast 100% | BT-549 breast 104% | MDA-MB-435 melanoma 108% | MCF7 breast 97.7% | HCT-116 colon 97.6% | HCC-2998 colon 124% | KM12 colon 114%

C[C@]12CC[C@H]3[C@@H](C[C@@H]4SC(Nc5ccccc5)=N[C@@]45C/C(=N/O)CC[C@]35C)[C@@H]1CCC2=O
inactive: MOLT-4 leukemia 20.2% | OVCAR-8 ovarian 46.7% | OVCAR-5 ovarian 99.7% | SK-OV-3 ovarian 105% | IGROV1 ovarian 88.4% | OVCAR-3 ovarian 42.9% | HS 578T breast 65.2% | NCI/ADR-RES ovarian 86.2% | T-47D breast 64.4% | BT-549 breast 35.6% | MDA-MB-435 melanoma 51.6% | MCF7 breast 28.4% | HCC-2998 colon 102% | KM12 colon 67.8%
active: SR leukemia 2.15% | RPMI-8226 leukemia -1.41% | HCT-116 colon 9.01%
